Many of the other results were omitted from the sample, so hits are more common in it than they were.
TDP1 cell noCPT = qHTS for Inhibitors of human tyrosyl-DNA phosphodiesterase 1 (TDP1): qHTS in cells in absence of CPT; 420,000 tested, 15% active; DT40 Tdp1-/- hTDP1 cells, no CPT, ATP luminescence, 48 h; Potency, µM (doses to about 46.2 µM), for inactives: top-dose activity change, negative = growth inhibition, actives largely listed as inhibitors; further: potency means the concentration at half of the fitted maximal effect; nearly all actives have a fitted effect of over 55% in size
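Chicken DT40 Tdp1-/- cells complemented with human TDP1, screened without camptothecin (DMSO vehicle only), 400 cells/well. Compounds pin-transferred, cells incubated at 37 °C for at least 48 hr. Growth read as ATP-dependent luminescence (CellTiter-Glo, 30 min at RT).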
ALOX12 inh = blocks human arachidonate 12S-lipoxygenase; purified 12hLO, xylenol orange hydroperoxide absorbance; Potency, µM (series often up to 108 µM), for inactives: top-dose activity change, negative = inhibition, hits mostly inhibitors; 580,000 tested, 1.1% active; AID 1671190; further: potency means the concentration at half of the fitted maximal effect
Target sequence (P18054 whole entry, looked up): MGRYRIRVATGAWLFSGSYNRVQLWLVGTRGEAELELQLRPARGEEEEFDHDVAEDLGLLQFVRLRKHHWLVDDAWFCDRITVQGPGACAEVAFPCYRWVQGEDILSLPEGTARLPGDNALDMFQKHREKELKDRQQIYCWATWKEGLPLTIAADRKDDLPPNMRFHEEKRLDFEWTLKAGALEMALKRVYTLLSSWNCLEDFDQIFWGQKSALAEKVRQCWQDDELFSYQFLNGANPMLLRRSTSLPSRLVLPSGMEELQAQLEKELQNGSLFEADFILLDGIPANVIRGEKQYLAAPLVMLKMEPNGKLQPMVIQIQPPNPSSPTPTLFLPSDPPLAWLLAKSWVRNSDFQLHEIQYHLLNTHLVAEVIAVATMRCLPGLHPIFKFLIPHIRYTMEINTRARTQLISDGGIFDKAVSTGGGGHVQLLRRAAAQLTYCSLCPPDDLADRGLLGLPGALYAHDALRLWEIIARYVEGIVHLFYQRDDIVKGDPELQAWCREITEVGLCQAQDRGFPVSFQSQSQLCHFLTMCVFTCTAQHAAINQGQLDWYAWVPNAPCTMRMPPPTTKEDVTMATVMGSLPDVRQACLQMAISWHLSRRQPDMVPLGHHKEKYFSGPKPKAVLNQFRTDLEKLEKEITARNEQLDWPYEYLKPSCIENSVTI
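Purified human 12hLO (150 nM final) in 25 mM Hepes, 0.01% Triton X-100, pH 7.0 was preincubated 15 min at room temperature with compound. Then 40 uM arachidonic acid was added, 30 min. Hydroperoxide was read by Fe-XO absorbance ratio 573/405 nm.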
TDP1 cell CPT = DT40-hTDP1 cell growth loss with CPT; chicken DT40 Tdp1-/-;hTDP1 cells + 20 nM CPT, ATP luminescence, 48 h; Potency, µM (titrated, usually from 46.2 µM), without a hit: top-dose activity change, negative = growth inhibition, hits mostly inhibitors; 420,000 tested, 12% active; AID 686979; further: potency means the concentration at half of the fitted maximal effect; nearly all actives have a fitted effect of over 55% in size
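Cell growth measured by CellTiter-Glo luminescence after a minimum 48 h, 37 C compound exposure with 20 nM CPT in Tdp1-knockout DT40 cells stably expressing hTDP1, seeded 400/well; qHTS titration format.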
IL-1B inflam inh = inflammasome signaling inhibition, IL-1 beta readout; activity change, % at 57.5 µM; 360,000 tested, 4.7% active; THP-1 LPS/ATP IL-1B secretion, AlphaLISA, 16 h; stronger effect = lower value; AID 743279; in the data active means activity change below about -50%; inconclusive means mostly about -30% to -49%
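THP-1 cells pretreated 1 hr with compounds (up to 57.5 uM final), then stimulated with LPS (250 ng/mL final) plus ATP (1.25 mM final); secreted IL-1B measured by AlphaLISA after 16 hr, decreased signal indicating inhibition.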
HT1080 IDH1KD tx = toxicity to HT-1080 IDH1 knockdown cells (counter line) | HT-1080 IDH1 knockdown viability, ATP luminescence, 48 h | Potency, µM (series often up to 46.1 µM), without a hit: top-dose activity, negative = toxicity, most hits filed as cytotoxic | 360,000 tested, 2% active | AID 686971;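 further: potency means the concentration at half of the fitted maximal effect; 0% = DMSO wells and -100% = cell-free medium wells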
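% activity derives from luminescence (CellTiter-Glo), normalised to DMSO and no-cell wells. HT-1080-IDH1KD cells, 750/well, had 48 h compound exposure at 37 °C.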
HT1080-NT tox = kills 2HG-producing HT-1080-NT fibrosarcoma cells; HT-1080-NT fibrosarcoma viability, CellTiter-Glo ATP luminescence, 48 h; Potency, µM (titrated, usually from 46.1 µM), for inactives: top-dose activity, negative = less viability, most hits filed as cytotoxic; 360,000 tested, 1.6% active; AID 686970;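 further: NT is the 2HG producing partner of a matched IDH1 knockdown line; potency means the concentration at half of the fitted maximal effect; 0% = DMSO-treated cells and -100% = media-only wells without cells; nearly all actives have a fitted effect of over 55% in size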
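Fibrosarcoma NT cells, 750 per well in 5% FBS RPMI, were exposed to compound for 48 hours. Viability: CellTiter-Glo luminescence.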
Numbers without * were called inactive; u = inconclusive; x = no result given; ! = a repeat was not active; [ ] = dose if it differs, or a comment. Unless noted, the call rests on the fitted dose curve; in most records, active means well fitted curve in the direction sought with a large enough effect; inconclusive means small, poorly fitted or top-dose-only effect, or another doubt; inactive means no such curve, though single readings can be large; an effect the other way counts as inactive or inconclusive. Unless noted, on the % scale 0 is the no-effect control and ±100 the full control effect.

SMILES	TDP1 cell noCPT	ALOX12 inh	TDP1 cell CPT	IL-1B inflam inh	HT1080 IDH1KD tx	HT1080-NT tox
S=C(NCCc1ccccc1)N1Cc2ccccc2-n2nncc2C1	20.6µM*	-2.7%	u	51.8	-11.0%	-17.2%
COC(=O)C1=C(c2cccc(OC)c2OC)C[C@@H]2CC[C@H]1N2C(=O)N1CCCC1	x	0.0%	20.6µM*	5.0	7.2%	23.7%
CCOC(=O)[C@]12Cc3ccccc3[C@H]1N(CCC(=O)OC)C(=O)c1cc(OC)ccc12	u	u	u	-117.8*	u	u
CC[C@H]1CN2CC[C@H]1C[C@@H]2CNC(=O)c1ccco1	x	96.6%[176 µM]	x	x	x	x
CCOC(=O)[C@]12Cc3cc(OC)ccc3[C@H]1N(CCC(=O)OC)C(=O)c1cc(OC)ccc12	14.6µM*	-17.5%	u	-54.0*	u	u
CCCCCn1c(=O)c(C(=O)Nc2cccc(C)n2)c(O)c2ccccc21	u	-6.9%	28.9%	33.1	11.4%	26.4%
Cc1cccc(CN2C(=O)CN=C(c3ccccc3Cl)c3cc(Cl)ccc32)c1	23.1µM*	u	23.1µM*	x	x	x
COc1cccc(NC(=O)CCc2nc(-c3ccc(C(C)(C)C)cc3)no2)c1	u	-16.6%	u	x	x	x
C[C@H]1O[C@@H](O[C@H]2CC[C@@]3(C)[C@H](CC[C@@H]4[C@@H]3C[C@@H](O)[C@]3(C)[C@@H](C5=CC(=O)OC5)CC[C@]43O)C2)C[C@H](O)[C@@H]1O[C@H]1C[C@H](O)[C@H](O[C@H]2C[C@H](O)[C@H](O[C@@H]3O[C@H](CO)[C@@H](O)[C@H](O)[C@H]3O)[C@@H](C)O2)[C@@H](C)O1	0.944µM*	-2.3%	1.33µM*	x	x	x
CC(C)Oc1ccc(CNC(=O)C2CCCN(S(=O)(=O)c3ccc4c(ccn4C)c3)C2)cc1 (stereo not drawn)	20.6µM*	-19.6%	20.6µM*	x	x	x
CN1CCN(C(=O)Cc2c[nH]c3ncc(-c4ccnn4C)cc23)CC1	x	4.9%[176 µM]	x	x	x	x
Cc1ncc2c(n1)C[C@@H]1CC[C@H]2N1C(=O)c1nn(C)c2ccccc12	x	40.5%	x	x	x	x
Cc1ccccc1C(O)(Cc1ccccc1)C1CN2CCC1CC2 (stereo not drawn)	17.8µM*	u	17.8µM*	u	u	u
CC(C)CNC(=O)CN1CCN(C(=O)Cc2c[nH]c3ccccc23)CC1	x	-1.0%	x	x	x	x
CN(C)c1ccc(P(=O)(OC2CCCCC2)C(Nc2ccccc2)c2cccnc2)cc1 (stereo not drawn)	20.6µM*	u	u	-51.9*	-19.2%	-21.1%
Cc1nn(-c2nc3ccccc3s2)c(C)c1Oc1ccccc1O	u	x	18.4µM*	-79.1*	12.6µM*	12.6µM*
CCOC(=O)[C@]12Cc3cc(OC)ccc3[C@H]1N(C1CCCCC1)C(=O)c1ccccc12	2.31µM*	-69.0%	2.06µM*	-121.7*	2.31µM*	2.59µM*
O=C1CSC(c2ccc(F)cc2F)c2cn[nH]c2N1 (stereo not drawn)	x	12.1%	x	x	x	x
C/C=C(\C)C(=O)N[C@@H](c1ccccc1)[C@@H](O)C(=O)O[C@H]1C[C@@]2(O)[C@@H](OC(=O)c3ccccc3)C3[C@](C)(C(=O)[C@H](OC(C)=O)C(=C1C)C2(C)C)[C@H](O)C[C@H]1OC[C@@]31OC(C)=O (stereo partly drawn)	0.164µM*	36.6%	0.13µM*	41.3	0.0052µM*	0.0461µM*
Cc1c(C=O)c2ccccc2n1Cc1ccccc1	-26.1%	0.0%	-4.9%	4.9	-17.8%	-2.2%
COc1cc2c3c(c1OC)-c1cc(O)ccc1CC3NCC2 (stereo not drawn)	u	-5.5%	-4.8%	39.8	1.6%	1.3%
CCCCCCn1c(=O)c(C(=O)Nc2cnccn2)c(O)c2ccccc21	0.581µM*	10.8%	0.82µM*	0.0	u	-20.8%
CC(CN)CC(=O)O (stereo not drawn)	13.2%	-13.1%	-0.1%	x	x	x
O=C(c1cccs1)C1CCCN(Cc2nc(-c3ccccn3)no2)C1 (stereo not drawn)	x	51.8%	x	x	x	x
CN(C)C(=S)SC(=S)N(C)C	0.841µM*	u	0.841µM*	x	x	x
SMILES	TDP1 cell noCPT	ALOX12 inh	TDP1 cell CPT	IL-1B inflam inh	HT1080 IDH1KD tx	HT1080-NT tox
c1ccc2sc(C3(N4CCCCC4)CCCCC3)cc2c1	18.4µM*	u	26.6µM*	x	x	x
COc1ccc2c(c1)C1(CCN(C(=O)COc3cccc(C)c3)C1)C(=O)N2C (stereo not drawn)	x	-10.4%	x	x	x	x
Nc1cc(C(=O)Nc2ccc(Cl)cc2)ccc1N1CC2CC(C1)c1cccc(=O)n1C2 (stereo not drawn)	10.3µM*	u	20.6µM*	-2.4	-15.0%	-4.5%
COCC1CN(C)CC12CCNCC2 (stereo not drawn)	x	10.9%	x	x	x	x
COc1ccccc1NC(=O)N(Cc1ccc2c(c1)OCO2)C1CCN(Cc2ccccc2)CC1	5.17µM*	u	4.61µM*	x	x	x
CC(C)(O)c1cn(C[C@H]2CC3CCN2C[C@@H]3C(=O)NCc2ccco2)nn1 (stereo partly drawn)	x	32.9%[176 µM]	x	x	x	x
CCCS(=O)(=O)NC[C@H]1C[C@@H]2CCN1C[C@@H]2c1cc(C2CCCCC2)nn1C	x	42.0%[176 µM]	x	x	x	x
c1ccc(CNC2(c3nnnn3-c3ccccc3)CCCCC2)cc1	x	14.7%	x	x	x	x
CN1C(=O)CN=C(c2ccccc2Cl)c2cc(Br)ccc21	-15.3%	1.5%	-28.2%	6.9	-16.6%	0.0%
Nc1c(C(=O)NCCN2CCOCC2)c2nc3ccccc3nc2n1Cc1ccco1	14.6µM*	0.0%	u	-24.4	-12.0%	-3.9%
O=C(Nc1ccc2n(c1=O)C[C@H]1C[C@@H]2CN(CC2CCCCC2)C1)C1CCCCC1	x	2.5%[176 µM]	x	x	x	x
c1ccc2c(c1)CN(Cc1ccc3c(c1)OCO3)Cc1cnnn1-2	10.3µM*	-8.3%	u	12.8	-10.6%	-5.0%
COCCN1C[C@H]2CN(CC3CC3)CCN2C1=O	x	-2.7%[176 µM]	x	x	x	x
CCCCCCCCCCCCCCCCCC[N+](C)(C)CCC[Si](OC)(OC)OC	11.9µM*	x	23.7µM*	x	x	x
C1=C2CCCN[C@H]2[C@@H]2C[C@H]1[C@@H]1CCCCN1C2	x	-5.8%[57.4 µM]	x	x	x	x
O=c1c(C=NCc2cccs2)c(O)n(C2CCCCC2)c(=O)n1C1CCCCC1	u	-0.4%	-26.1%	-6.0	-24.7%	-13.2%

Screening results from PubChem.
